Compound activity deposited in PubChem BioAssay by several laboratories.
p97 inhibitor: inhibitors of human p97 ATPase | recombinant p97 ATPase, Kinase-Glo ATP luminescence, 3 h | P55072 | inhibition, % at 8 µM | actives 0.42% (n = 220,000); in the data active = inhibition above about 15%
S1P3 antag-1: S1P3 (human) receptor antagonism; actives 0.27% (n = 170,000); Q99500; inhibition, % at 4.98 µM; CHO S1P3 NFAT-BLA reporter, FRET fluorescence, antagonist mode;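 active = inhibition above the plate cutoff, the mean inhibition of test wells on that plate plus 3 SD, cut at about 28% in these data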;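 also: cells challenged with S1P at its EC80 of 0.8 µM; blue over green emission ratio from cleaved BLA substrate after 4 h stimulation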
Target sequence (Q99500 whole entry, looked up): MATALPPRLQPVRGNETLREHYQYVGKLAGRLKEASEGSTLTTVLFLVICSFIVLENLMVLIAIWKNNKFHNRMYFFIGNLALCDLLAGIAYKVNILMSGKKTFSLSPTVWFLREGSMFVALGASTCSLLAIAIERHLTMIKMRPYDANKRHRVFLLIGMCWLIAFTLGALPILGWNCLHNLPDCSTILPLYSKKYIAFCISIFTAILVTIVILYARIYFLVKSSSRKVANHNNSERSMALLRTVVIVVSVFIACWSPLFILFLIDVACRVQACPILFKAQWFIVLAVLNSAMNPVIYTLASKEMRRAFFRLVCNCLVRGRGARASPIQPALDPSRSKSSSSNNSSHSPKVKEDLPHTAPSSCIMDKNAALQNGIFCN
UBC9 SUMO inh: SUMOylation inhibition; P63279; HTRF SUMOylation assay, SAE1/SAE2 + UBC9, in vitro; inhibition, % at 35 µM; actives 0.36% (n = 290,000); AID 2006; in the data active = inhibition above about 50%, passing the limit was not always enough; inconclusive = no clear call, values can overlap the other calls
S1P4 antagonist: antagonists of human S1P4 receptor; O95977; S1P4-expressing cells, antagonist mode, reporter read-out; inhibition, % at 4.98 µM; actives 0.26% (n = 220,000); AID 1510; in the data active = inhibition above about 29%
DTT redox prof: compounds producing H2O2 with reducing agent – biochemical, NIH compound library profiling, artefact control for MLSCN library redox annotation, primary screen | activation, % at 10 µM | AID 878 | actives 0.03% (n = 200,000) | DTT-dependent redox cycling H2O2, phenol red/HRP absorbance; 100% = 100 µM peroxide control, 0% = buffer;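 active = activation of at least 50% relative to the plate's high and low controls in the primary single-dose screen; inactive = activation below 50%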;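 also: compound incubated with DTT at 0.8 mM final as the reducing agent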
S1P4 ag: activates the human S1P4 receptor | S1P4-expressing cell line, agonist reporter assay | activation, % at 4.98 µM | actives 0.35% (n = 220,000); in the data active = activation above about 11%
S1P3 antag-2: confirmation of human S1P3 receptor antagonists; actives 30% (n = 240); CHO S1P3 NFAT-BLA reporter, FRET, antagonist mode; inhibition, % at 4.98 µM; shares compounds with S1P3 antag-1; AID 1429;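 active = inhibition above the hit threshold that was computed for the earlier primary screen, cut at about 30% in these data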
Large screens that a line does not name were inactive (follow-up assays come after a bar, where shown); ! = repeats disagree. Most compounds without a hit are left out; they make up all but 1.1% or so of the library.

COc1ccc(OC)c(N2C(=O)/C(=C/c3ccco3)C(=O)NC2=S)c1	UBC9 SUMO inh 94 (no result: p97 inhibitor, S1P3 antag-1, S1P4 antagonist, DTT redox prof, S1P4 ag)
COCCNC(=O)c1c(NC(=O)c2ccc(Br)o2)n(Cc2ccccc2)c2nc3ccccc3nc12	UBC9 SUMO inh 99
CNC(=O)NC(O)C(Cl)(Cl)Cl (stereo not drawn)	none (no result: p97 inhibitor, S1P3 antag-1, S1P4 antagonist, DTT redox prof, S1P4 ag)
Cc1cc(/C=C2\C(=O)NC(=O)N(Cc3ccco3)C2=O)c(C)n1-c1ccc(O)cc1	UBC9 SUMO inh 62
CCOc1cc2c(cc1OCC)-n1cccc1C(c1ccc(C(C)C)cc1)NC2 (stereo not drawn)	none (no result: p97 inhibitor, S1P3 antag-1, S1P4 antagonist, DTT redox prof, S1P4 ag)
Cc1ccc(C2=CCNCC2)cc1	none
COc1c(C)cc(C(=O)C2CCCN(Cc3ccccn3)C2)cc1C (stereo not drawn)	none
CCCCCn1c(NC(=O)c2ccco2)c(C(=O)OCC)c2nc3ccccc3nc21	UBC9 SUMO inh 101
COc1ccc(CCNCc2ccc(C)s2)cc1OC	none
COc1ccc(N=Cc2c(O)n(-c3ccc(C)cc3)c(=O)[nH]c2=O)cc1	S1P3 antag-1 30 | S1P3 antag-2 inactive
Cc1nn(CCC#N)c2c1P(=S)(N1CCCC1)OC(c1ccc(F)cc1)=N2 (stereo not drawn)	S1P3 antag-1 74
CN1CC2([N+](=O)[O-])CC=C(Cl)C([N+](=O)[O-])(C1)C2 (stereo not drawn)	none
CC1Oc2cc3c(-c4c(O)cc(O)c5c(O)c6c(cc45)OC(C)C(C)C6=O)c(O)cc(O)c3c(O)c2C(=O)C1C (stereo not drawn)	S1P3 antag-1 43, UBC9 SUMO inh inconclusive (no result: DTT redox prof)
Cc1ccc(Cn2nc(C)c(C=O)c2Cl)cc1	none
Cc1cc(/C=C2\C(=O)NC(=O)N(Cc3ccccc3)C2=O)c(C)n1-c1ccc(Cl)c(C(=O)O)c1	UBC9 SUMO inh 59
Cc1ccc(-n2c(C)cc(/C=C3/C(=O)NC(=O)N(Cc4ccco4)C3=O)c2C)cc1	none
CC(C)[C@]12O[C@H]1[C@@H]1O[C@]13[C@]1(O[C@H]1C[C@H]1C4=C(CC[C@@]13C)C(=O)OC4)[C@@H]2O	S1P3 antag-1 105, S1P4 antagonist 107 (no result: DTT redox prof)
COc1ccc(N2C(=O)/C(=C/c3ccc(C)o3)C(=O)NC2=S)cc1	none (no result: p97 inhibitor, S1P3 antag-1, S1P4 antagonist, DTT redox prof, S1P4 ag)
CCc1ccc(-c2nn(Cc3ccccc3)cc2C=O)cc1	none
O=C1NC(=S)N(c2ccc(F)cc2)C(=O)/C1=C/c1ccco1	UBC9 SUMO inh 66 (no result: p97 inhibitor, S1P3 antag-1, S1P4 antagonist, DTT redox prof, S1P4 ag)
COc1ccc(Cc2nccc3cc(OC)c(OC)cc23)cc1OC	S1P3 antag-1 29 | S1P3 antag-2 inactive
O=C(CCc1ccccc1)N1C[C@H]2C[C@@H](C1)c1cccc(=O)n1C2	none (no result: p97 inhibitor, S1P3 antag-1, S1P4 antagonist, DTT redox prof, S1P4 ag)
O=C1NC(=S)N(c2ccc(F)cc2)C(=O)/C1=C\c1ccoc1	none
C=C1C(=O)O[C@@H]2C[C@@H](C)[C@@H]3C=CC(=O)[C@@]3(C)[C@@H](OC(=O)CC(=O)O[C@H]3[C@@H]4C(=C)C(=O)O[C@@H]4C[C@@H](C)[C@@H]4C=CC(=O)[C@]43C)[C@H]12	UBC9 SUMO inh 54 (no result: p97 inhibitor, S1P3 antag-1, S1P4 antagonist, DTT redox prof, S1P4 ag)
COc1ccc(CC2C(=O)NC(=O)N(c3ccccc3)C2=O)c(OC)c1 (stereo not drawn)	S1P3 antag-1 74
CN1CCC(C)(O)C2CCCCC21 (stereo not drawn)	none
c1cncc(C2Nc3cccc4cccc(c34)N2)c1	UBC9 SUMO inh 63! (no result: DTT redox prof)
CN1C(=O)N(C)C(=O)C2(Cc3cc(N)ccc3N3CCN(c4ccccc4F)CC32)C1=O (stereo not drawn)	none
CN1CCN2c3ccc(N)cc3CC3(C(=O)NC(=O)NC3=O)C2C1 (stereo not drawn)	UBC9 SUMO inh 79 (no result: DTT redox prof)
Cc1cc(/C=C2\C(=O)NC(=O)N(Cc3ccccc3Cl)C2=O)c(C)n1-c1ccc(C(=O)O)cc1	none
